Here are results for 112 molecules from ChEMBL document CHEMBL4513216, “Probing the Open Global Health Chemical Diversity Library for Multistage-Active Starting Points for Next-Generation Antimalarials” (ACS Infect Dis, 2020).

Molecules are shown by their SMILES. Among all 69,000 compounds or so, about 8,600 (12%) showed an effect of 50% or more. For the sample, strong results were picked, then their nearest neighbours and some compounds at random.

The assay relates to Plasmodium berghei. The assay is described as follows: Screen against P. berghei liver stage (PbLuc), transformed with Luciferase, at 10uM. The class given is functional, HepG2. Conditions: tested at 10 uM.
As for `Cc1nn(C)c(Cl)c1C1CCCN1C(=O)c1csnn1` (configuration not stated), the INHIBITION is given as 10%.
The value for `COc1ncccc1-c1cc(C(N)=O)ccn1` was 52.2%; that for `CN(Cc1ccccc1)CC(O)Cn1cnc2ccc(Br)cc2c1=O` (configuration not stated) was 14.92%.
Next, `CCc1nc(C2CCCN2C(=O)c2ccc(N(C)C)nn2)no1` (configuration not stated): 24.295%; `CC(=O)NC1CCCN(C(=O)NCc2ccc(-n3cccn3)cc2)C1` (configuration not stated): 0.914%; `Cc1cc(C(=O)NC2CCN(c3nnc(C)c(C)c3C#N)CC2)no1`: 3.87%.
`Cc1cc(CN(Cc2cccs2)CC2CCCO2)on1` (configuration not stated): the INHIBITION is listed as 19.4%.
The value for `Cc1nc(CC(=O)NCc2csc(N3CCCC3)n2)cs1` was 70.3%; that for `Cc1ccc(OCC(C)NS(=O)(=O)Cc2ccon2)cc1` (configuration not stated) was 48.5%; that for `CCS(=O)(=O)N1CCc2ccc(NC(=O)Nc3ccccc3)cc21` was 88.5%.
Next, `Cc1nnc(CN2CCCC(CCc3ccccc3C(F)(F)F)C2)o1` (configuration not stated): 27.2%; `CC(=O)N[C@@H]1CN(C(=O)c2cnc3ccccc3c2)C[C@H]1O`: 22%.
Regarding `CC(=O)N1CCCC(c2ccc(N3CCOCC3)cn2)C1` (configuration not stated), the INHIBITION was -4.51%.
Next, `CCC(CC)C(=O)NCCc1ccn(-c2ccccc2)n1`: 15.6%; `O=C1COC2(CCN(Cc3ccsc3)CC2)CN1`: 24.9%; `CC(C)NC(=O)N1CCc2nc(C(=O)NCc3ccccc3)sc2CC1`: 34.1%.
The value for `CN1C(=O)CCC12CCN(c1ccc(C#N)cn1)CC2` was 38.5%; that for `Cn1nc(C(=O)NCc2cccs2)c2c1CCS(=O)(=O)C2` was 23.4%; that for `N#Cc1ccc(C(=O)N2C[C@H](OCc3cccnc3)[C@H]3COC[C@H]32)cc1` was -5.31%.
The value for `N#Cc1cccnc1Nc1ccc(N2CCC(C(N)=O)CC2)cc1` was 45.2%; that for `CCOC(=O)N1CCN(C(=O)c2sc(-c3ccncc3)nc2C)CC1` was 24%.
As to `COc1cc(F)c(S(=O)(=O)Nc2cnc(O)cc2C)cc1OC`, the INHIBITION is -3.83%.
Next, `Cn1nc(COc2cncnc2)c2c1CCN(Cc1ccccn1)C2`: 24.9%; `CCCc1noc(CCCC(=O)N2CCCC2c2cnn(C)c2)n1` (configuration not stated): 64.7%.
The value for `C=Cc1ccc(C(=O)N2CCCC(Nc3ccc(OC)cc3)C2)cc1` (configuration not stated) was 73.5%; that for `CC(C)c1nc(CN(C)C(=O)CCc2ccc3c(c2)OCO3)cs1` was 19.4%; that for `Nc1nccnc1CC1CCCN(Cc2c[nH]c3ccccc23)C1` (configuration not stated) was 24.8%.
Next, `Cc1cc(N2CCN(Cc3cn(C)nc3C)CC2)cc(C2CCCN2)n1` (configuration not stated): -10%; `O=C(c1ccnnc1)N1CCN(Cc2cccnc2)c2ncccc2C1`: -39.9%.
As for `Cc1ccc(C)c(CSc2nnc(C(N)C(C)C)o2)c1` (configuration not stated), the INHIBITION is reported as 21.8%.
Next, `CCOCC(=O)N1C[C@@H]2CCN(c3cnccn3)C[C@@H]2C1`: 32.1%; `CCN1C[C@H]2[C@@H](C1)N(S(=O)(=O)c1ccccc1)CC[C@H]2OC`: 41.6%.
The value for `CCN(C(=O)CN1CCn2c(nnc2C2CC2)C1)C1=CCCCC1` was 51.2%; that for `Cc1ccccc1CN(CCN(C)C)Cc1ccc(S(C)(=O)=O)cc1` was 40.4%.
Consider `N#Cc1cccc(N2CCC(CO)(CCCc3ccccc3)CC2)n1`, for which the INHIBITION is reported as 22%.
`CCN1CCc2c(sc3c2C(=O)NC(C=Cc2ccccc2)N3)C1` (configuration not stated): the INHIBITION is 15.1%.
Next, `Cc1ccc(-c2ccccc2CC2(C(=O)NC(C)C)CCCNC2)cc1` (configuration not stated): 42.1%; `COCCCC(=O)NC1(c2cccc(Br)c2)CC1`: 32.5%.
Next, `N#Cc1ccc(NC2CCN(c3ncccn3)CC2)cc1C(F)(F)F`: 68.2%; `CCCc1nc(C(=O)NCc2cccnc2-n2cncn2)cs1`: -22.1%.
The value for `Cn1ncc2c(N3CCN4CCCCC4C3)nc(C3CCCC3)nc21` (configuration not stated) was -24.8%.
With `Cc1occc1C(=O)N1C[C@@H]2OCCN(C(C)C)[C@@H]2C1`, the INHIBITION was determined as 15.9%.
The value for `Brc1cc2c(cc1CN1CCC(N3CCCCC3)CC1)OCCO2` was 77.9%; that for `Cc1nc(CN2C(=O)CCC23CCN(c2ncccn2)CC3)cs1` was -38.1%; that for `O=C(c1cnc(-c2cnccn2)s1)N1CCCC(n2cccn2)C1` (configuration not stated) was 10%.
Turning to `c1csc(-c2nc(CN3CCCCC3Cn3cccn3)co2)c1` (configuration not stated), the INHIBITION turned out to be 11.5%.
Next, `Cc1cc(-c2nccs2)nc(C2CCN(Cc3cccs3)CC2)n1`: 50.8%; `CC1CN(C)CCN1Cc1cccc(C(=O)N(C)C)c1` (configuration not stated): -32%; `CN(Cc1nc(Cc2cccc(C(F)(F)F)c2)no1)C(C1CC1)C1CC1`: 27.6%.
As to `CC1CN(Cc2noc(C3CC3)n2)CCN1Cc1noc(C2CC2)n1` (configuration not stated), the INHIBITION is reported as 33.8%.
The value for `COc1cccc(C(=O)N2CCCC(C(=O)CCc3ccccc3)C2)c1` (configuration not stated) was 65%; that for `CS(=O)(=O)NCc1nnc2n1CCN(Cc1cccnc1)C2` was 45.1%.
The value for `CC(O)CN1CCN(C(=O)c2cn(-c3ccccc3Cl)nn2)CC1` (configuration not stated) was -9.67%; that for `O=C1CCC(c2nc(C3CCN(C(=O)C4CC4)CC3)no2)N1` (configuration not stated) was 14%; that for `CC(C)CN1CCC(N2CCC(C(=O)N(C)C)CC2)CC1` was 18.6%.
In the case of `Cc1cc(C)nc(N2CCC(NCCSc3nnnn3C)CC2)n1`, the INHIBITION was 35.1%.
Next, `CSCc1ccc(N2CCC(C(O)Cc3ccccc3)CC2)nc1` (configuration not stated): 74.3%.
Next, `CN(CCc1nc(-c2cccc(Cl)c2)no1)CCn1cccn1`: 12.6%; `Cc1noc(C(C)C)c1C(=O)NCC(c1cccs1)N(C)C` (configuration not stated): 2.3%.
Next, `CC(C)N1CC(C(=O)NCc2ccnc(-n3cccn3)c2)CC1=O` (configuration not stated): -28%; `CCC=C(C)C(=O)N1CSCC1C(=O)N(C)CCc1ccncc1` (configuration not stated): -16.7%; `CCc1nc2ccccc2c(=O)n1CC1(O)CCN(S(C)(=O)=O)CC1`: 52.9%.
For `CCS(=O)(=O)c1nnc([C@@H](N)Cc2ccccc2)o1`, the INHIBITION was determined as 11.6%.
The value for `Cc1ccc(C(CNC(=O)Nc2cn[nH]c2)N2CCOCC2)o1` (configuration not stated) was -45.6%; that for `Fc1ccc(CNCc2nnc3n2CC(C(F)(F)F)CC3)cc1` (configuration not stated) was 63%.
For the molecule `CC(C)NC(=O)[C@@H]1CC[C@@H]2[C@@H](CCN2Cc2cn(C)c3ccccc23)O1`, the INHIBITION is reported as 65.1%.
Next, `Cc1ccc(N2CC[C@H](OCC3CC3)[C@@H]2Cc2cccnc2)nn1`: 42.4%.
For the molecule `Cc1cc(C[C@@H]2COC[C@H]2NCc2ccc(Br)s2)on1`, the INHIBITION is 31.8%.
Next, `CN(Cc1cnn(C)c1)S(=O)(=O)N1CCCC1c1ccco1` (configuration not stated): 52.2%; `Cc1noc(C)c1C(=O)NCc1cccnc1N(C)C`: -25.66%.
In the case of `COCC(=O)N1C[C@H]2CCCC(OCc3cccnc3)[C@H]2C1` (some centres not stated), the INHIBITION was determined as -3.52%.
Next, `O=C(O)CCn1ccc2c(nnc3c(-c4ccc(F)cc4)cnn32)c1=O`: 63.6%; `Cc1ccc(CN2CCc3nnc(CN4CCCC4=O)n3CC2)o1`: 3.81%.
As for `Cc1nc(C)c(CC(=O)Nc2nc(C)c(C)s2)c(=O)[nH]1`, the INHIBITION amounted to 21.1%.
The value for `CCN1CCN(C(C)CNC(=O)Nc2nc3ccccc3s2)CC1` (configuration not stated) was 59.4%.
The value for `N#Cc1ccc(OCC(O)CN2CCC(Cn3cccn3)CC2)cc1` (configuration not stated) was 5.7%; that for `Cc1nc(CN2C(=O)C[C@@H]3[C@@H]2CCN3CC2CCOCC2)cs1` was -5.08%.
Next, `COc1cc(CN2CCN(c3cccc(OC)c3)C(=O)C2)cc(OC)c1`: 58.5%.
`CCn1ccnc1CN1CCN(c2ncnc3ccccc23)CC1`: the INHIBITION is -66.4%.
Regarding `O=C(c1ccco1)N1CCCC(c2cc(C(F)(F)F)n3ncnc3n2)C1` (configuration not stated), the INHIBITION turned out to be 60.4%.
The value for `CCC(=O)N1CCC[C@]2(C(=O)N(C)C)CN(c3ccccn3)C[C@@H]2C1` was 34.2%; that for `NC(=O)C1=NC2=NS(=O)(=O)c3ccccc3N2N1Cc1ccc(Cl)cc1` was 59.7%; that for `CC(=O)N1CCn2c(-c3ccccc3)cnc2C12CCNCC2` was 33%.
As to `Cc1noc(C(C)C)c1C(=O)NCC1CCCN1Cc1ccccc1` (configuration not stated), the INHIBITION is 24.1%.
The value for `O=C(Nc1ccccc1OCCc1ccccn1)N1CCOCC(O)C1` (configuration not stated) was 12.3%.
`CN(Cc1ccc(-n2cccn2)cc1)Cc1cnc(N(C)C)nc1`: the INHIBITION is recorded as 37.4%.
On to `COCc1cc(CNC(=O)c2cccc3c2OCC3)n[nH]1`, for which the INHIBITION was 14.6%.
Next, `CNC(=O)CN1CCOCC2(C1)CN(Cc1csnn1)CCO2` (configuration not stated): 67.5%.
Turning to `COCCN(C(=O)c1ccn(-c2ccc(OC)cc2)n1)C(C)C(N)=O` (configuration not stated), the INHIBITION is 0.0996%.
As to `CCNc1nc(C)c(C(=O)N2CCC(C(O)Cc3ccccc3)CC2)s1` (configuration not stated), the INHIBITION worked out at 53.9%.
On to `CN(C)CCCC(=O)NC1CC(C)(C)Cc2nc(C(C)(C)C)ncc21` (configuration not stated), for which the INHIBITION is listed as 22%.
Turning to `Cc1cccc(CNc2cc(C3CCCNC3)ccn2)n1` (configuration not stated), the INHIBITION was determined as 50.45%.
Turning to `Cc1cc(C(=O)NCc2ccc(-c3n[nH]cc3C(=O)N(C)C)cc2)on1`, the INHIBITION came to 39.35%.
The value for `CN(Cc1cc(C(C)(C)C)n[nH]1)C(=O)c1ccc2nccn2c1` was 48.3%; that for `Cc1nn(C)cc1-c1cc(C(F)(F)F)nc(NC2CCCCC2)n1` was 58.9%.
The value for `NC(=O)c1cn[nH]c1NC(=O)c1ccc2c(c1)OCO2` was -16.4%.
Next, `Cc1nc2cc(-c3nccn3C)nn2c(N2CCCC(O)C2)c1C` (configuration not stated): 6.335%.
Take `CC(C)NC(=O)[C@@H]1CC[C@@H]2[C@@H](CCN2Cc2ccc3ccccc3n2)O1`: the INHIBITION is on record as 31.9%.
For `Cc1cc(CN2C[C@@H]3COC[C@]3(CNC(=O)N3CCCC3)C2)no1`, the INHIBITION is on record as 70.7%.
Next, `Cc1nc(C(=O)N2CCN(C(=O)C3CCC3)[C@@H]3CS(=O)(=O)C[C@@H]32)cs1`: 33.1%; `Cc1oc(C)c(C(=O)NCc2cccc(C(N)=O)c2)c1C`: -39.7%.
Regarding `Cc1nc(C)c(C(=O)N2Cc3cc(F)ccc3CC2C)o1` (configuration not stated), the INHIBITION is -9.17%.
Next, `Cc1ccc(C(=O)N2CCc3ncc(Cn4cccn4)n3CC2)o1`: 16.4%.
As to `O=C(N1CCCC1)N1CC[C@H]2OCC[C@@]2(COc2ncccc2F)C1`, the INHIBITION was determined as 4.1%.
Next, `Cc1ccc(C(=O)N2CCc3ccc(=O)n(CCN(C)C)c3CC2)o1`: -17.2%; `CN(Cc1nnc(C2CC2)o1)C1CCCN(c2cccnn2)C1` (configuration not stated): -9.76%; `COc1ccc(C[C@H]2CN(C(=O)c3cscn3)CC[C@@H]2OC)cc1`: 22.3%.
Next, `Cc1cc(C(=O)N2CCC(CCn3cccn3)CC2)c(C)o1`: 39.5%; `COCCOc1ccc(CNc2nc3ccccc3o2)cn1`: -11.5%; `COc1cccc(CNC(C)Cn2cccn2)c1OC` (configuration not stated): 20.9%.
With `NC(C(=O)N1CCSc2ccccc2C1)c1ccccc1` (configuration not stated), the INHIBITION is -22.1%.
`Cc1cn2nc(N3CCCC3Cn3cccn3)sc2n1` (configuration not stated): the INHIBITION was determined as -12.1%.
